{"source": "PubChem BioAssay AID504408", "about": "(Broad Institute, 2011)", "note": "Among all 300,000 compounds or so, about 5,200 (1.7%) were called active. This is one part of a sample in which actives are shown more often than they occur. Values without a mark were called inactive.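 How the source made its calls: active means mean replicate activation of at least 50% with a set share of replicates each reaching 50%; inconclusive means only one of those two conditions met; inactive means mean below 50% and too few replicates reaching it.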", "data": [{"experiment": "HSF-1 activators, primary screen, NIH3T3-HGL cells, MG132 stress, luminescence, single point (AID 504408);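 further: 0% = median of the neutral control wells and 100% = twice that signal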", "settings": "NIH3T3-HGL HSF-1 luciferase reporter, MG132, 8 h; at 9 µM; hits give high values; 100% = twice DMSO control signal", "values": [{"smiles": "COc1ccc(Cl)cc1NC(=O)CNc1ccccc1F", "activation": "2.49%"}, {"smiles": "CCOC(=O)C(C(=O)OCC)C(C#N)c1ccccc1", "note": "(stereo unspecified)", "activation": "14.7%"}, {"smiles": "Cc1ccc(S(=O)(=O)N(C)C)cc1NC(=O)COC(=O)/C=C/c1cccs1", "activation": "-10.8%"}, {"smiles": "COc1ccc(C2NC(=O)c3ccccc3N2)cc1", "note": "(stereo unspecified)", "activation": "73.7% (active)"}, {"smiles": "O=C(CSCc1ccc(Br)cc1)Nc1ccc(S(=O)(=O)N2CCCCCC2)cc1", "activation": "25.6%"}, {"smiles": "COc1ccc(-c2cc(C(F)(F)F)nc(SCC(=O)Nc3ccc4c(c3)OCO4)n2)cc1OC", "activation": "12.6%"}, {"smiles": "COc1ccc(C2=NN(C(C)=O)C(c3ccccc3)C2)cc1", "note": "(stereo unspecified)", "activation": "21.6%"}, {"smiles": "COc1cccc(COC(=O)C2CCN(S(=O)(=O)c3cccs3)CC2)c1OC", "activation": "1.63%"}, {"smiles": "COc1cc(OC)nc(S(C)(=O)=O)n1", "activation": "-10.3%"}, {"smiles": "O=C(/C=C/c1ccc2c(c1)OCO2)NCc1cn2cc(Cl)ccc2n1", "activation": "1.53%"}, {"smiles": "Cc1nc2ccccc2c(=O)n1Cc1ccc([N+](=O)[O-])cc1", "activation": "7.48%"}, {"smiles": "O=C(COC(=O)c1ncc(Cl)c(Cl)c1Cl)NCc1cccs1", "activation": "-3.74%"}, {"smiles": "COc1ccccc1NS(=O)(=O)c1ccc(C(=O)N2CCN(c3ccccc3O)CC2)cc1", "activation": "14.5%"}, {"smiles": "CC(=O)Nc1ccc(N2C(=O)C3C4CC(=O)C(c5ccccc54)C3C2=O)cc1", "note": "(stereo unspecified)", "activation": "63.1% (active)"}, {"smiles": "CC(C)c1ccc(S(=O)(=O)N2CCN(C(=O)CN3C(=O)NC(C)(c4ccccc4)C3=O)CC2)cc1", "note": "(stereo unspecified)", "activation": "-9.21%"}, {"smiles": "CCC(=O)Nc1ccc2c(c1)nc(CCN1CCN(c3ccccn3)CC1)n2C", "activation": "27.9%"}, {"smiles": "CCCCn1c(N)c(N(CC)C(=O)c2ccc(N(C)S(=O)(=O)c3ccc(C)cc3)cc2)c(=O)[nH]c1=O", "activation": "-9.17%"}, {"smiles": "Cc1ccc(NC(=O)CSCC(=O)Nc2sccc2C#N)cc1", "activation": "-2.79%"}, {"smiles": "O=C(NCCNc1ccc([N+](=O)[O-])cc1Cl)c1ccccc1F", "activation": "18.7%"}, {"smiles": "Cc1ccc(N2CCN(c3ccc([N+](=O)[O-])cn3)CC2)c(C)c1", "activation": "14%"}, {"smiles": "Cc1ccc(-n2c(C)cc(/C=N/Nc3ccc([N+](=O)[O-])cn3)c2C)c(C)c1", "activation": "57.8% (active)"}, {"smiles": "Cc1ccc2nc(NC(=O)C3CSC4(C)CCC(=O)N34)sc2c1", "note": "(stereo unspecified)", "activation": "10.5%"}, {"smiles": "Cc1ccn2c(=O)nc(SCC(=O)NCc3ccc(F)cc3)nc2c1", "activation": "16.8%"}, {"smiles": "COc1ccc(-c2cc(C(F)(F)F)nc(S(C)(=O)=O)n2)cc1OC", "activation": "236% (active)"}, {"smiles": "CCOc1ccc2ccccc2c1/C=N/NC(=O)c1c(C)cc(C)[nH]c1=O", "activation": "23.9%"}, {"smiles": "CN(Cc1c(F)cccc1Cl)C(=O)CNC(=O)c1ccc2c(c1)OCO2", "activation": "-4.62%"}, {"smiles": "COc1cccc(NC(=O)CN(C)C(=O)CSCc2nc3scc(-c4cccs4)c3c(=O)[nH]2)c1", "activation": "0.833%"}, {"smiles": "COCCn1c(SCC(=O)Nc2cc(Cl)ccc2OC)nc2c(c1=O)SC(C)C2", "note": "(stereo unspecified)", "activation": "-0.138%"}, {"smiles": "CCCCC(=O)N/N=C(\\C)CC(=O)Nc1cc(Cl)ccc1OC", "activation": "72.1% (active)"}, {"smiles": "COn1c(-c2ccc(Cl)cc2Cl)nc2ncccc21", "activation": "22.3%"}, {"smiles": "CN(Cc1ccccc1F)C(=O)C(Cc1ccccc1)NC(=O)c1ccccc1", "note": "(stereo unspecified)", "activation": "-0.838%"}, {"smiles": "Cc1nc2c(c(C)nn2-c2ccccc2)c(C)c1C", "activation": "-8.62%"}, {"smiles": "Cc1nnnn1/C(=C\\c1ccccc1)C(=O)OCC(=O)N1CC2(C)CC1CC(C)(C)C2", "note": "(stereo unspecified)", "activation": "82.4% (active)"}, {"smiles": "CCCNC(=O)c1cnc(-c2ccccc2)nc1-c1ccccc1", "activation": "23.9%"}, {"smiles": "CC1(C)O[C@@H]2CC3C4C[C@H](F)C5=CC(=O)C=CC5(C)C4C(O)CC3(C)[C@]2(C(=O)CO)O1", "note": "(stereo partly specified)", "activation": "-43.8%"}, {"smiles": "COc1ccc2[nH]c(=O)c(-c3noc(-c4ccc(F)cc4)n3)cc2c1", "activation": "25.7%"}, {"smiles": "Cc1ccc(N2CC(C(=O)N3CCC4(CC3)CC(=O)c3ccccc3O4)CC2=O)cc1C", "note": "(stereo unspecified)", "activation": "-2.34%"}, {"smiles": "Cc1cccc(OC(=O)c2sc3ncn(C)c(=O)c3c2C)c1", "activation": "17.3%"}, {"smiles": "CCN(C(=O)CSc1nnc(-c2ccc(OC(F)F)cc2)n1N)C1CCS(=O)(=O)C1", "note": "(stereo unspecified)", "activation": "-15.1%"}, {"smiles": "O=C(COC(=O)/C=C/c1nc2ccccc2s1)Nc1ccccc1Oc1ccccc1", "activation": "54.4% (active)"}, {"smiles": "O=C(Nc1ccccc1N1CCOCC1)c1csc2c1CCCC2", "activation": "6.54%"}, {"smiles": "CCOC(=O)C1=C(c2ccccc2)NC(=O)NC1c1cc(OC)c(OC)cc1OC", "note": "(stereo unspecified)", "activation": "-12.4%"}, {"smiles": "O=C(NCCCn1ccnc1)c1cc(-c2ccccc2)on1", "activation": "52.5% (active)"}, {"smiles": "COc1ccccc1-c1nnc(-c2ccc(F)cc2)o1", "activation": "38.9%"}, {"smiles": "O=C(c1ccccc1F)N1CCN(S(=O)(=O)c2ccc(Br)cc2)CC1", "activation": "-5.95%"}, {"smiles": "COc1ccccc1-c1cc(C(=O)NCCCn2ccnc2)no1", "activation": "-0.494%"}, {"smiles": "O=C(/C=C/c1ccc(Cl)cc1)Nc1ccc(Br)cn1", "activation": "6.81%"}, {"smiles": "Cn1cc([N+](=O)[O-])c(C(=O)Nc2ccc3c(c2)OCCO3)n1", "activation": "48.7%"}, {"smiles": "CC(=O)Nc1ccc(NC(=O)CSC2=NS(=O)(=O)c3ccccc3N2)cc1", "activation": "-10.3%"}, {"smiles": "Cc1cccc(NC(=O)NC(=S)NC(=O)c2ccccc2)c1", "activation": "13.9%"}, {"smiles": "N#Cc1cccc(OC(=O)c2ccc3c(=O)n4c(nc3c2)CCC4)c1", "activation": "-0.984%"}, {"smiles": "CCn1c(COc2ccccc2)nnc1SCC(=O)NCc1ccco1", "activation": "-12.7%"}, {"smiles": "Cn1c(SCC(=O)c2ccccc2)ncc(C(=O)Nc2ccc(F)cc2)c1=O", "activation": "9.37%"}, {"smiles": "O=C(CNC(=O)c1cccnc1)N/N=C/c1cccnc1", "activation": "-3.13%"}, {"smiles": "CCOc1ccc(CCNC(=O)COC(=O)C2CCN(c3ccc(C(F)(F)F)cn3)CC2)cc1OCC", "activation": "2.31%"}, {"smiles": "Cc1c(NC(=O)CN(C)CC(=O)Nc2ccc(F)c(F)c2F)c(=O)n(-c2ccccc2)n1C", "activation": "1.95%"}, {"smiles": "CCOc1ccc(S(=O)(=O)NCCSc2ccccc2)cc1", "activation": "61.2% (active)"}, {"smiles": "Nc1cc(N)nc(SCc2cccc(F)c2)n1", "activation": "76.5% (active)"}, {"smiles": "O=C(OCc1ccc(-c2ccccc2)cc1)c1cccc(O)c1", "activation": "6.99%"}, {"smiles": "Cc1cc(C(=O)N/N=C\\C(Br)=C\\c2ccccc2)c(C)o1", "activation": "112% (active)"}, {"smiles": "O=C(COC(=O)c1ccc([N+](=O)[O-])cc1Cl)NC(=O)c1ccccc1", "activation": "-8.14%"}, {"smiles": "COc1ccc(C(CNC(=O)c2cccc(NS(=O)(=O)c3ccc(C)c(F)c3)c2)N2CCCC2)cc1", "note": "(stereo unspecified)", "activation": "-2.57%"}, {"smiles": "COc1ccc(-c2cc(C(=O)N(C)CC(=O)Nc3ccccc3Cl)c3ccccc3n2)cc1OC", "activation": "-23.1%"}, {"smiles": "CC1(c2ccccc2)NC(=O)N(CC(=O)Nc2cc(Cl)ccc2N2CCOCC2)C1=O", "note": "(stereo unspecified)", "activation": "-13.3%"}, {"smiles": "O=C(CN1C(=O)NC2(CCCC2)C1=O)OCCOc1ccc(F)cc1", "activation": "3.21%"}, {"smiles": "CCCC(=O)Nc1nc2ccc(NC(=O)c3c(F)c(F)c(OC)c(F)c3F)cc2s1", "activation": "-10.9%"}, {"smiles": "CCN(C(=O)COC(=O)C1CCN(S(=O)(=O)c2ccc(C)c(C)c2)CC1)C1CCS(=O)(=O)C1", "note": "(stereo unspecified)", "activation": "1.03%"}, {"smiles": "CCC(=O)NC(=Nc1nc2ccccc2s1)NC(=O)CC", "activation": "60.3% (active)"}, {"smiles": "COc1cccc(/C=C/c2ccc3ccccc3n2)c1OC(C)=O", "activation": "-16.6%"}, {"smiles": "O=C(/C=C/c1ccc([N+](=O)[O-])o1)NNC(=O)c1ccc(F)cc1", "activation": "71.3% (active)"}, {"smiles": "OCCCNc1nc(-c2ccccc2)c2cc(Cl)ccc2n1", "activation": "-8.88%"}, {"smiles": "Nc1nc(Nc2ccccc2)nc(NCCO)c1[N+](=O)[O-]", "activation": "12.4%"}, {"smiles": "Cc1c(CNCCc2ccccc2)c(C(=O)O)c(C)n1-c1ccccc1", "activation": "60.5% (active)"}, {"smiles": "CNc1nc(Nc2ccc(C)c(Cl)c2)nc(N)c1[N+](=O)[O-]", "activation": "76.4% (active)"}, {"smiles": "Cc1c(C(N)=O)sc2ncn(CCOc3ccccc3)c(=O)c12", "activation": "58.5% (active)"}, {"smiles": "CCOC(=O)/C(C#N)=C/c1ccc(N2CCN(Cc3ccccc3)CC2)cc1", "activation": "-3.55%"}, {"smiles": "Cc1c(C(=O)NCc2ccccc2)cnn1-c1ccccc1", "activation": "2.05%"}, {"smiles": "Cc1ccc2nc(SCC(=O)NC3CCCC3)[nH]c2c1", "activation": "7.63%"}, {"smiles": "Cc1ccc(NC(=S)NC(=O)/C=C/c2ccc(Cl)cc2)cc1", "activation": "8.91%"}, {"smiles": "CCCn1c(CCNc2nc(-c3ccc(OC)cc3)cs2)nc2ccccc21", "activation": "3.73%"}, {"smiles": "Nc1nonc1-n1nnc(C(=O)N/N=C/c2ccccc2O)c1CN1CCCC1", "activation": "12.4%"}, {"smiles": "O=C(Nc1ccc(F)c([N+](=O)[O-])c1)C1CCCO1", "note": "(stereo unspecified)", "activation": "9.04%"}, {"smiles": "CCOC(=O)c1cc(NC(=O)c2cccnc2)ccn1", "activation": "-78.8%"}, {"smiles": "COc1cccc(N(CC(=O)Nc2cccc(N(C)S(C)(=O)=O)c2)S(C)(=O)=O)c1", "activation": "12.3%"}, {"smiles": "Cc1nn(-c2ccccc2)c(Cl)c1/C=C/C(=O)c1ccc(O)cc1", "activation": "76.9% (active)"}, {"smiles": "CCCCOC(=O)c1[nH]c(C)c(C(=O)OC)c1C", "activation": "52.3% (active)"}, {"smiles": "Cc1cccc(C(C)C)c1NC(=O)COC(=O)C1CC(=O)N(Cc2ccccc2)C1", "note": "(stereo unspecified)", "activation": "4.94%"}, {"smiles": "Cc1cc(=O)oc2c(C)c(OCC(=O)NCCc3ccc(S(N)(=O)=O)cc3)ccc12", "activation": "-4.95%"}, {"smiles": "CCC(C)c1ccccc1N1CC(C(=O)N2CCN(S(=O)(=O)c3ccc(F)cc3)CC2)CC1=O", "note": "(stereo unspecified)", "activation": "7.61%"}, {"smiles": "Cc1ccc(SCC(=O)Nc2nncs2)cc1", "activation": "-2.82%"}, {"smiles": "Cc1csc(NC(=O)c2ccc(-c3ccc(Cl)cc3Cl)o2)n1", "activation": "3.06%"}]}]}
